Rows were chosen to be rich in hits. Some 4% of all compounds tested hit in one or more screens of this group.
UGM FP inh: blocks M. tuberculosis UGM enzyme; inhibition, % at 10 µM; P9WIQ1; 0.06% of 320,000 active; AID 504406; purified UGM, fluorescence polarization probe displacement; in the data active = inhibition above about 10%, passing the limit was not always enough; inconclusive = no clear call, values can overlap the other calls
Target sequence (P9WIQ1 whole entry, looked up): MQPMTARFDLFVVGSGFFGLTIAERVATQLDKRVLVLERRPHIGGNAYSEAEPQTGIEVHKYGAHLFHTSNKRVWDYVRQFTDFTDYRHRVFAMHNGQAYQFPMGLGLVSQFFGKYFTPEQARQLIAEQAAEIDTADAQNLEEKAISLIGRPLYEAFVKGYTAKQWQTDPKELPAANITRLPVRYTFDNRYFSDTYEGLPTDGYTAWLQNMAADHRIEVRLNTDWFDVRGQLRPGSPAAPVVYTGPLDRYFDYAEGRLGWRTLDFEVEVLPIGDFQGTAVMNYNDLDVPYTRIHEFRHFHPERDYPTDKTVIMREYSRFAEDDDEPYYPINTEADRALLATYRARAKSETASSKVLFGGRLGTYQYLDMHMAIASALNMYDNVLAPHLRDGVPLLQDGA
Mtb betalactam: beta-lactam sensitization of Mtb H37Rv; 0.27% of 330,000 active; inhibition, % at 25 µM; M. tuberculosis H37Rv growth with meropenem, percent inhibition; AID 434955; call rule not given here;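 note: growth measured after seven days incubation then overnight dye step; 0% = bacteria only wells and 100% = bacteria with antibiotic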
RecA intein inh: Mtb RecA intein splicing inhibition | P9WHJ3 | cell-free RecA intein splicing, fluorescence | inhibition, % (concentration not given with the values) | 0.75% of 290,000 active | AID 2221; in the data active = inhibition above about 30%; inconclusive = no clear call, values can overlap the other calls;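 note: 0% = vehicle wells and 100% = reference inhibitor control wells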
GDH-TPI counter-1: counter-screen for M. tuberculosis FBA inhibitors: GDH-TPI coupled enzymes; GDH-TPI coupled enzyme counterscreen, NADH absorbance; inhibition, % at 4.8 µM; AID 588335; 1.2% of 360,000 active; in the data active = inhibition above about 30%;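 note: 0% = DMSO wells and 100% = wells lacking the enzyme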
FBA Mtb inh: Mtb fructose-bisphosphate aldolase inhibition | P9WQA3 | purified M. tuberculosis FBA, fluorescence read-out | inhibition, % at 1 µM | 2.3% of 360,000 active | AID 588726;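 note: 0% = vehicle and 100% = reference inhibitor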
Rv3671c protease: inhibitors of M. tuberculosis serine protease Rv3671c | P9WHR9 | inhibition, % at 5.96 µM | 0.048% of 320,000 active | AID 2606; in the data active = inhibition above about 38%;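 note: extracellular domain of Rv3671c used as enzyme; 0% = enzyme with DMSO and 100% = no enzyme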
Mtb FBA inh conf: confirmation of M. tuberculosis fructose-bisphosphate aldolase inhibitors; shares compounds with FBA Mtb inh; 78% of 5,600 active; inhibition, % at 1 µM; purified M. tuberculosis FBA, fluorescence read-out;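 note: 0% = vehicle wells and 100% = reference inhibitor wells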
GDH-TPI counter-2: inhibits GDH-TPI coupling enzymes, flagging Mtb FBA hits | shares compounds with FBA Mtb inh | GDH-TPI coupled enzyme counterscreen, fluorescence | inhibition, % at 1 µM | 81% of 5,600 active | AID 652141; in the data active = inhibition above about 10%
Numbers without * were called inactive; u = inconclusive; x = no result given; + = active, no number. Cut-off read from the data, not from the text of the source, unless noted: active = inhibition above about 27%; inactive = the rest.

SMILES | UGM FP inh | Mtb betalactam | RecA intein inh | GDH-TPI counter-1 | FBA Mtb inh | Rv3671c protease | Mtb FBA inh conf | GDH-TPI counter-2
Cc1ccc(S(=O)(=O)Nc2ccc(-c3nnc(SCc4ccccc4Cl)o3)cc2)cc1 | -1 | 2 | 9 | 3 | 0 | -152 | x | x
CCCC(=O)Nc1ccc(C(=O)NCC2CCCO2)cc1 (stereo not drawn) | 1 | -21 | -5 | -1 | 0 | -4 | x | x
COC(=O)c1sccc1NC(=S)Nc1cccc(F)c1 | 0 | -4 | 0 | 20 | -1 | 3 | x | x
O=C(Nc1ccc2c(c1)C(=O)NC2=O)c1ccccc1Cl | 1 | -2 | 1 | 12 | 30* | 3 | 7 | -2
COc1ccc(CNC(=O)C[C@H]2C[C@H](C(=O)N3CCOCC3)[C@@]3(C)c4[nH]c5cc(-c6ccco6)ccc5c4CCN3C2=O)cc1OC | x | x | x | 1 | 36* | x | + | +
CCOc1ccc2oc(C(=O)OCC(=O)N3C(C)CCCC3C)c(C)c2c1 (stereo not drawn) | -2 | 41 | x | 6 | 48* | -9 | 91* | 87*
Cc1[nH]n(-c2ccc(Cl)cc2)c(=O)c1C(=O)c1ccccc1 | 0 | 68 | 3 | 7 | 1 | -1 | x | x
CCOC(=O)N/N=C(\CCC(=O)O)c1cccs1 | -1 | -3 | -3 | 7 | 4 | 1 | x | x
Cc1ccc(/C=C(/C#N)C(=O)NC(C)c2ccccc2)o1 (stereo not drawn) | 1 | 1 | 1 | 23 | -1 | -8 | x | x
Cn1c(=O)n(C)c2cc(/C=N/NC(N)=S)ccc21 | 0 | 70 | 3 | 27 | 0 | -12 | x | x
CCOc1ccc(-c2[nH]nc3c2C(c2cccnc2)C(C#N)=C(N)O3)cc1 (stereo not drawn) | 0 | -2 | x | 3 | 1 | 11 | x | x
COc1ccc(C=O)cc1CSc1ccccn1 | 0 | -9 | -1 | -6 | -2 | -5 | x | x
CCc1ccc(S(=O)(=O)NCc2csc(C)n2)cc1 | -2 | 8 | -2 | 7 | 34* | x | 1 | -8
COc1ccc(/C=C/C(=O)OCC(=O)c2c(N)n(C)c(=O)n(C)c2=O)cc1 | 3 | 4 | -1 | 16 | -4 | -10 | x | x
COCCCNC(=O)C1CC(=O)OC1c1ccc(OC)c(OC)c1 (stereo not drawn) | 1 | u | -8 | 0 | -14 | -6 | x | x
CCCc1nc2oc3c(NCC(C)O)ncnc3c2c2c1CCCC2 (stereo not drawn) | 1 | 0 | 1 | 1 | 36* | -1 | 68* | 45*
CCC(C)Sc1ccc(-c2nc3cc(C)ccn3c2NC2CCCCC2)cc1 (stereo not drawn) | x | 97 | x | 29 | 33* | -2 | + | +
COc1ccc(OC)c(NC(=O)C2(C)CCN2C(=O)Cc2ccc(Cl)cc2Cl)c1 (stereo not drawn) | x | x | x | -4 | -2 | x | x | x
Cc1cccc(NC(=O)CN2C(=O)N/C(=C\c3ccc(-c4cccc(C(=O)O)c4)o3)C2=O)c1 | 3 | 2 | -37 | 18 | 34* | -3 | 189* | 143*
CCN(CC)CCCNC(=O)c1cc2c(Cl)nc3ccccc3c2s1 | -1 | 9 | 0 | 9 | 2 | -5 | x | x
COc1cc(-c2nnc(SCc3cc(=O)oc4cc(O)c(O)cc34)o2)cc(OC)c1OC | 1 | 6 | 1 | 11 | 1 | 8 | x | x
CC(C)c1cc(=O)oc2c3c4c(cc12)CCCN4CCC3 | 1 | 0 | -66 | 3 | 39* | -3 | 98* | 86*
Cc1c(N(C(=O)Nc2ccccc2)C2=NCC(C)S2)c(=O)n(-c2ccccc2)n1C (stereo not drawn) | 2 | -10 | 1 | -3 | -1 | -1 | x | x
O=c1[nH]c2ccc(Cl)cc2c(-c2ccccc2)c1SC(=S)N1CCOCC1 | -1 | 2 | 4 | 2 | -1 | 0 | x | x
CCOc1ccc2[nH]c(=O)c(CN(Cc3ccco3)C(CC)c3nnnn3Cc3ccccc3)cc2c1 (stereo not drawn) | 2 | 60 | 19 | -9 | 27* | -5 | + | +
SMILES | UGM FP inh | Mtb betalactam | RecA intein inh | GDH-TPI counter-1 | FBA Mtb inh | Rv3671c protease | Mtb FBA inh conf | GDH-TPI counter-2
COc1ccc(-c2ccc(-c3noc(C)n3)c(OC)n2)cc1 | 6 | -2 | 2 | 13 | 74* | -9 | 93* | 88*
Cc1cc(=O)oc2cc(NC(=O)COc3cccc(C(F)(F)F)c3)ccc12 | -3 | 1 | x | 16 | 41* | -4 | 71* | 50*
O=C(O)CCN1C(=O)C2CCCCC2C1=O (stereo not drawn) | 2 | -3 | 1 | 7 | 46* | 5 | + | 193*
CCC(=O)Nc1c(C#N)c2nc3ccccc3nc2n1-c1ccccc1C | -1 | -6 | -108 | 9 | 36* | -7 | 76* | 64*
COc1ccc2[nH]c(C(=O)O)c(CCC(=O)O)c2c1 | -4 | -8 | 2 | -1 | 42* | 9 | 78* | 59*
CCn1cnc2c(oc3ccccc32)c1=O | 2 | -10 | 1 | 1 | 44* | 6 | 177* | 127*
CC1CCCN(C(=O)c2cc(-c3cccs3)nc3ccccc23)C1 (stereo not drawn) | 0 | 1 | x | 26 | 83* | -3 | 1 | -1
Cc1c(CC(=O)NCCCC(=O)O)c(=O)oc2cc3oc4c(c3cc12)CCCC4 | 0 | u | -3 | 13 | 5 | -1 | x | x
CC(=O)N(c1ccc(Cl)cc1)c1cn(C(C)=O)c2ccccc12 | -1 | -1 | 0 | 1 | 6 | 5 | x | x
C=C(C)CSc1cc(C)c(C#N)c2nc3ccccc3n12 | 1 | 95 | -98 | -2 | 17 | 4 | x | x
CC(CCc1ccccn1)(CCc1ccccn1)C(=O)c1ccccc1 | x | x | x | -2 | 3 | x | x | x
Clc1ccc(/C=C\c2nccc3c2[nH]c2ccccc23)cc1 | x | x | -9 | 6 | 54* | x | 55* | 41*
CCCc1cc(=O)oc2cc(C)cc(OC(C)C(=O)NCc3cccnc3)c12 (stereo not drawn) | -1 | 2 | 0 | 4 | 70* | -4 | 5 | -3
CC(C)Nc1nc(-c2ccccc2CO)c2sccc2n1 | x | x | x | 9 | 74* | x | 77* | 58*
Cn1c(C=O)c(C#Cc2ccccc2)c2ccccc21 | -1 | 26 | x | -3 | 17 | -5 | x | x
CCN1C(=O)[C@@H]2[C@@H](c3ccc(-c4ccc(OC)cc4)c(OC)c3)N3CCCC[C@@]3(C(=O)OC)[C@@H]2C1=O | -1 | -4 | x | 7 | 1 | -3 | x | x
CCC(CC)C1C(C#N)=C(N)Oc2n[nH]c(-c3ccccc3)c21 (stereo not drawn) | 2 | 0 | 4 | 9 | 0 | -117 | x | x
COCCCNC(=O)Cn1cnc2sc(C)c(S(=O)(=O)N3CCN(c4ncccn4)CC3)c2c1=O | -1 | -8 | 0 | 4 | 27* | -8 | + | +
CCOc1ccccc1/C=C/c1cc(C(=O)O)c2ccccc2n1 | 2 | -2 | 1 | 9 | 29* | 0 | 91* | 71*
Cc1c(CCC(=O)N2CCC(C(=O)O)CC2)c(=O)oc2cc3oc4c(c3cc12)CCCC4 | -3 | -3 | x | 1 | 8 | -7 | x | x
COc1ccc2nc(N)sc2c1 | -2 | 52 | -2 | 2 | 4 | 0 | x | x

Source: PubChem BioAssay (several laboratories)
